# Bioassay records (PubChem BioAssay)
# Sampled rows, rich in hits. Any-hit rate of the full collection: about 3.3%.
# esBAF inh: inhibitors of esBAF chromatin remodeling in mouse ES cells | Bmi1-luciferase knock-in reporter, 24 h; 100% = twice the neutral-well signal | reporter increase, % at 12.5 µM | actives 2% (n = 350,000); in the data active means activation above about 40%; inconclusive means no clear call, values can overlap the other calls;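 further: 0% = median of the plate's neutral control wells and 100% = double that signal; a rise in the Bmi1 reporter signal indicates esBAF inhibition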
# Jurkat NFkB inh: inhibitors of the PMA/ionomycin-induced NF-kB reporter in Jurkat cells; PMA/ionomycin-induced NF-kB luciferase reporter, luminescence; inhibition, % at 4 µM; actives 0.53% (n = 330,000); in the data active means inhibition above about 50%
# 697 NFkB inh: lowers PMA/ionomycin-induced NF-kB signal in 697 B cells; 697 B-cell NF-kB luciferase reporter, 16 h; inhibition, % at 4 µM; actives 0.33% (n = 330,000); in the data active means inhibition above about 35%
# Gli-Sufu antag: antagonists of Gli-Sufu signaling. Sufu-KO-LIGHT fibroblasts, Gli luciferase reporter luminescence. inhibition, % at 5 µM. actives 0.74% (n = 340,000);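 active means inhibition above about 55%, limit read from the data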;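 further: 0% = DMSO-treated cells and 100% = wells with medium but no cells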
# SMARCA2 act: increases SMARCA2 function in MMTV reporter cells. AID 652017. activation, % at 9.1 µM. actives 1% (n = 370,000). MG213 cells, MMTV-luciferase reporter, dexamethasone, overnight; in the data active means activation above about 7.8%;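 further: 0% = vehicle wells and 100% = reference activator wells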
# An asterisk follows results filed as active; ? = inconclusive; / = no result given.
SMILES,esBAF inh,Jurkat NFkB inh,697 NFkB inh,Gli-Sufu antag,SMARCA2 act
COc1ccc(C(=O)Cc2ccc(OC)c(OC)c2)cc1,41.8*,-17.8,-34.5,-31.2,5.5
C[C@@H]1CCCCO[C@@H](CN(C)Cc2ccc(Cl)c(Cl)c2)[C@H](C)CN([C@H](C)CO)C(=O)c2cc(NS(C)(=O)=O)ccc2O1,-1.7,/,/,/,/
O=C(CSc1nc(-c2ccc(F)cc2)cs1)N1CCOCC1,65.7*,-38.0,-35.2,-43.0,0.1
CCOC(=O)c1ccc(CNCc2ccc(Br)cc2)cc1,-0.1,13.5,13.0,-35.3,-2.8
FC(F)Oc1ccc(-c2csc(NNC3=NCCCCC3)n2)cc1,48.8*,-7.1,8.7,13.7,4.9
Cn1c(=O)[nH]c(=O)c2c1nc(Br)n2CC(O)COc1ccccc1 (stereo not drawn),-6.2,8.8,-8.0,5.5,7.9*
Cc1ccc(OCC(=O)NC2=NCCS2)cc1,/,-46.3,-1.8,-6.2,3.4
COc1ccc2cc(C(=O)NCCc3ccccc3)[nH]c2c1,42.8*,-76.5,-41.5,14.0,-0.7
CCn1cnc2cc(NCc3ccc(Cl)cc3)ccc21,55.4*,-45.4,-64.4,-28.5,4.3
Fc1ccccc1CSc1ncnc2c1ncn2C1CCCO1 (stereo not drawn),68.8*,/,/,-61.9,2.3
Cc1ccc2[nH]c3c(c2c1)CC/C(=C/c1ccccc1)C3=O,90.6*,-36.3,-90.6,-71.2,3.3
C[C@H]1CN([C@@H](C)CO)C(=O)c2cc(NC(=O)Cc3ccccc3)ccc2O[C@H]1CN(C)C(=O)Nc1ccc2c(c1)OCO2,71.1*,/,/,/,/
COC(=O)c1ccc2nc(-c3ccc(C#N)cc3)c(Cc3cccc(F)c3)n2c1,4.5,/,/,/,1.1
Cc1cc2cc(CCNC(=O)c3cccs3)c(=O)[nH]c2cc1C,81.7*,-77.8,-126.4,-61.4,1.7
COc1ccc(NC(=O)C2CCCN2S(=O)(=O)c2ccc3c(c2)CCC(=O)N3)c(OC)c1 (stereo not drawn),-12.2,-16.2,3.4,3.8,7.9*
Cc1ccc(-c2cc(N)n(-c3ccc(C)cc3)n2)cc1,46.9*,-40.1,-52.4,-63.2,3.7
O=C(CC1Oc2ccccc2NC1=O)NCc1ccccc1 (stereo not drawn),-6.0,-3.2,13.2,7.1,-1.8
C[C@@H]1CCCCO[C@H](CN(C)CC2CCCCC2)[C@H](C)CN([C@H](C)CO)C(=O)c2cc(NC(=O)Nc3ccccc3)ccc2O1,3.0,/,/,/,/
N#CCCN1CCN(C(=S)c2ccc(-c3cccc(Cl)c3)o2)CC1,78.4*,10.1,-6.9,-42.4,4.8
O=S(=O)(c1ccccc1)N1[C@@H]2CNc3ccccc3[C@@H]2[C@@H]1CO,1.2,/,/,/,/
CCNC(=O)C[C@@H]1C=C[C@H](NC(=O)NC2CCCCC2)[C@H](CO)O1,0.0,/,/,/,/
O=C1CCCCC1C(=O)c1cn(-c2ccc(Cl)c(Cl)c2)nn1 (stereo not drawn),62.6*,-15.9,-23.8,-0.9,0.9
CCc1ccc(NC(=O)CCNC(=O)Cn2ccc3ccccc3c2=O)cc1,-4.5,-0.5,16.1,22.1,1.1
COc1cccc(CNc2nc3cc(-c4ccc(C)cc4)sc3c(=O)n2C)c1OC,53.8*,/,/,/,-4.8
Cc1cc(C)cc(N=c2c([N+](=O)[O-])nn(-c3ccc4c(c3)OCCO4)n2O)c1,11.9,26.2,32.9,31.1,-6.3
SMILES,esBAF inh,Jurkat NFkB inh,697 NFkB inh,Gli-Sufu antag,SMARCA2 act
CCNC(=O)NC(=O)COc1ccccc1C#N,91.1*,-53.2,-34.9,-43.5,1.8
Cc1ccc(CCNC(=O)C2CCCN2S(=O)(=O)c2ccc3c(c2)CCC(=O)N3)cc1 (stereo not drawn),11.9,4.7,8.3,30.9,/
Cc1ccc(S(=O)(=O)Nc2cccc3c2O[C@@H](CN(C)Cc2ccc(C(=O)O)cc2)[C@H](C)CN([C@H](C)CO)C3=O)cc1,-0.8,/,/,/,/
C[C@H](O)C#Cc1cnc2c(c1)C(=O)N([C@@H](C)CO)C[C@@H](C)[C@H](CN(C)C(=O)c1ccccc1)O2,2.6,/,/,/,/
COc1ccc(CN(C)C[C@H]2Oc3c(NC(=O)NC4CCCCC4)cccc3C(=O)N([C@@H](C)CO)C[C@H]2C)cc1,1.5,/,/,/,/
C[C@H](CO)N1C[C@H](C)[C@H](CN(C)C(=O)Nc2ccccc2)OCCCC[C@H](C)Oc2ccc(NC(=O)Cc3ccccc3)cc2C1=O,6.2,/,/,/,/
C=CCNC(=O)c1ccc2nc(Cc3ccc(OC)cc3)oc2c1,89.1*,/,/,0.7,7.3
Cc1c(C(=O)Nc2ccccc2F)sc2ncn(CC(=O)N3CCOCC3)c(=O)c12,42.2*,-4.2,12.9,-2.2,-2.7
O=C(Nc1nc(-c2ccc(Cl)s2)cs1)c1ccco1,/,-35.6,-61.8,-9.8,-1.3
Cc1nnc(SCc2ccccc2)nc1-c1ccccc1,83.2*,-44.6,-27.5,-46.9,3.3
O=C(Nc1ccc(Cl)cn1)Nc1ccccc1Cl,35.4*,-23.9,-40.7,-28.4,4.9
CCC(=O)Nc1cccc(-c2nc3ccccc3o2)c1,60.4*,-24.8,-30.2,-25.9,-1.5
COC(=O)COc1cccc2c(=O)n(CC(=O)N3CCC(C)CC3)ccc12,-4.1,-10.0,3.2,8.2,-3.3
Nc1c(C(=O)Nc2ccc3c(c2)OCCO3)nnn1Cc1cccc(Cl)c1,55.4*,-30.9,-68.1,-62.2,6.9
CCOC(=O)C1CCN(c2ncnc3c2cnn3-c2ccccc2)CC1,-23.1,6.0,27.4,-2.6,-4.6
C/C=C/c1cnc2c(c1)C(=O)N([C@H](C)CO)C[C@@H](C)[C@H](CN(C)Cc1ccncc1)O2,-5.6,/,/,/,/
COc1ccc(N=CC2=C(O)c3ccccc3C2=O)cc1,/,-80.7,-160.5,-65.9,2.1
Cc1cc(C)n2nc(SCc3nnc(SCc4ccccc4C)s3)nc2n1,82.9*,7.8,-26.0,5.8,-2.2
CC(=O)Nc1ccc(-c2csc(Nc3ccc(Cl)cn3)n2)cc1,/,18.1,-25.8,-36.4,-4.3
Cn1cnc(S(=O)(=O)N[C@@H]2C=C[C@@H](CC(=O)NCC3CCCCC3)O[C@H]2CO)c1,0.8,/,/,/,/
COc1ccc(CN(C)C[C@@H]2Oc3ccc(NC(=O)Cn4cnnn4)cc3CC(=O)N([C@@H](C)CO)C[C@@H]2C)cc1,-6.2,/,/,/,/
CC(O)(c1ccccc1)c1nc(-c2cc3ccccc3o2)cs1 (stereo not drawn),49.3*,/,/,/,0.2
CC(C)C#Cc1ccc2c(c1)O[C@H](CN(C)C(=O)c1ccncc1)[C@H](C)CN([C@@H](C)CO)S2(=O)=O,1.4,/,/,/,/
CCOC(=O)c1csc(NC(=O)c2ccccc2)n1,50.1*,-66.4,-109.6,-83.7,1.4
CC(C)(C)c1ccc(/C=N/NC(=O)C2CCCC2)cc1,55.5*,-128.5,-160.0,-40.2,4.1
Cc1ccc(C(=O)N/N=C\c2ccccc2[N+](=O)[O-])cn1,53.3*,/,/,-43.8,6.8
O=C(NC(=S)Nc1ccc(N2CCOCC2)cc1)c1ccccc1,52.7*,-31.0,-41.4,-69.5,4.8
C=CCn1c2ccccc2c(=O)c2cc(C#Cc3ccccn3)ccc21,70.2*,-95.1,-87.3,-16.6,6.5
CCOC(=O)c1ccc(NC(=O)Nc2cccc(C)n2)cc1,36.1,-15.4,-18.3,-26.4,-1.4
O=C1C(C=Nc2ccccc2)=C(O)c2ccccc21,56.0*,-74.3,-248.3,-39.1,5.2
